Screening results (PubChem BioAssay)
bovine MsrA act: activates bovine MsrA enzyme | purified bovine MsrA, absorbance read-out | activation, % at 10.6 µM | 0.3% of 360,000 active | AID 602163; in the data active = activation above about 7.5%
MsrA inhibitor: bovine MsrA inhibition | purified bovine MsrA, absorbance read-out | inhibition, % at 15.5 µM | 0.75% of 360,000 active | AID 651718
NadD block: NadD (S. aureus) enzyme inhibition. 0.78% of 360,000 active. inhibition, % at 20 µM. purified NadD enzyme, colorimetric absorbance read-out; in the data active = inhibition above about 26%
rCAG RNA binder: binds r(CAG) RNA repeats; 1.3% of 370,000 active; r(CAG) RNA repeat, TO-PRO-1 dye displacement fluorescence; inhibition, % at 3 µM;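 active = inhibition above the plate cutoff, the mean of all test compounds on that plate plus 3 SD, cut at about 35% in these data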;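 note: higher means more dye released from RNA so lower well fluorescence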
MsrA conf: confirmation of bovine MsrA inhibitors. 41% of 2,300 active. shares compounds with MsrA inhibitor. inhibition, % at 15.5 µM. purified bovine MsrA, absorbance read-out;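 note: coupled to thioredoxin reductase with NADPH and selenocystamine and DMSO as substrate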
Numbers stand for hits. In the library only some 2.7% were active in any assay of this set; here they are far more common. Cut-off read from the data, not from the text of the source, unless noted: active = inhibition above about 4.5%; inactive = the rest.

Results for O=C(NC1CCCCC1)c1ccc(-c2ccccc2F)o1 ?
bovine MsrA act: inactive; MsrA inhibitor: inactive; NadD block: inactive; rCAG RNA binder: inactive

How did C(=N\NC1=Nc2cccc3cccc1c23)/c1ccccc1 do in these assays?
bovine MsrA act: inactive; MsrA inhibitor: inactive; NadD block: inactive; rCAG RNA binder: inactive

How did CCOc1cc(/C=N/NC(=O)c2ccc3c(c2)OCCO3)cc(Br)c1O do in these assays?
bovine MsrA act: inactive; MsrA inhibitor: 6.0; NadD block: inactive; rCAG RNA binder: inactive; MsrA conf: 6.9

Results for Oc1ccc(/C=N/NC(=S)N/N=C/c2ccc(O)cc2)cc1 ?
bovine MsrA act: inactive; MsrA inhibitor: 6.4; NadD block: inactive; rCAG RNA binder: inactive; MsrA conf: 7.2

What do the screens show for `COC1C(OC(=O)/C=C/C=C/C=C/C=C/C(=O)O)CCC2(CO2)C1C1(C)OC1CC=C(C)C` (centres undefined) (tested in a mixture with another compound)?
bovine MsrA act: inactive; MsrA inhibitor: 8.8; NadD block: inactive; rCAG RNA binder: inactive; MsrA conf: 12

How did Nc1ccc(-c2nc3ccccc3s2)cn1 do in these assays?
bovine MsrA act: inactive; MsrA inhibitor: 5.3; NadD block: inactive; rCAG RNA binder: inactive; MsrA conf: inactive

How did O=C(NC1=C(NC2CCS(=O)(=O)C2)C(=O)c2ccccc2C1=O)c1ccccc1 (centres undefined) do in these assays?
bovine MsrA act: inactive; MsrA inhibitor: 5.0; NadD block: inactive; rCAG RNA binder: inactive; MsrA conf: inactive

How did CN(C)CC(C)(C)CN=Cc1c(O)[nH]c2ccccc12 do in these assays?
bovine MsrA act: inactive; MsrA inhibitor: 6.0; NadD block: inactive; rCAG RNA binder: inactive; MsrA conf: inactive

Results for CN/C=C1\C(=O)C(C)(C)Oc2ccc3ccc(=O)oc3c21 ?
bovine MsrA act: inactive; MsrA inhibitor: 5.4; NadD block: inactive; rCAG RNA binder: inactive; MsrA conf: inactive

Results for O=C(N/N=C/C(Br)=C/c1ccccc1)c1cnccn1 ?
bovine MsrA act: inactive; MsrA inhibitor: 6.3; NadD block: inactive; rCAG RNA binder: inactive; MsrA conf: 4.6

Results for Cc1cc(-c2n[nH]c(=S)n2N=Cc2cccc(OCc3ccccc3)c2)n[nH]1 ?
rCAG RNA binder: inactive

What do the screens show for `CC(=O)c1cnc2sccn2c1=O`?
bovine MsrA act: inactive; MsrA inhibitor: 6.2; NadD block: inactive; rCAG RNA binder: inactive; MsrA conf: inactive

How did O=C(CSc1ccccn1)N/N=C/C=C/c1ccccc1 do in these assays?
bovine MsrA act: inactive; MsrA inhibitor: 4.9; NadD block: inactive; rCAG RNA binder: inactive; MsrA conf: inactive

Results for O=C(N/N=C/c1ccc2c(c1)OCO2)c1ccc2c(c1)OCCO2 ?
bovine MsrA act: inactive; MsrA inhibitor: 4.9; NadD block: inactive; rCAG RNA binder: inactive; MsrA conf: inactive

Results for O=C(Nc1ccc(Cl)c(Cl)c1)C1CCN(c2nnc(-n3cccc3)s2)CC1 ?
rCAG RNA binder: inactive

Results for Cc1ccc(C)c(OCCC(=O)OCC(=O)Nc2cc(S(=O)(=O)N3CCOCC3)ccc2C)c1 ?
bovine MsrA act: inactive; MsrA inhibitor: inactive; NadD block: inactive; rCAG RNA binder: inactive

What do the screens show for `CCC(C(=O)Nc1ccc(C)cc1)c1ccccc1` (centres undefined)?
bovine MsrA act: inactive; MsrA inhibitor: inactive; NadD block: inactive; rCAG RNA binder: inactive

Results for O=C(NCC1CC1)c1cc([N+](=O)[O-])cc([N+](=O)[O-])c1 ?
bovine MsrA act: inactive; MsrA inhibitor: 8.5; NadD block: inactive; rCAG RNA binder: inactive; MsrA conf: 7.1

How did CS(=O)(=O)Nc1ccc(C2=NN(C(=O)c3ccccc3)C(c3cccs3)C2)cc1 (centres undefined) do in these assays?
bovine MsrA act: inactive; MsrA inhibitor: 4.8; NadD block: inactive; rCAG RNA binder: inactive; MsrA conf: inactive

What do the screens show for `CC(C)(C)n1nnnc1C(c1ccccc1)N1CCN(CCN2CCOCC2)CC1` (centres undefined)?
bovine MsrA act: inactive; MsrA inhibitor: inactive; NadD block: inactive; rCAG RNA binder: inactive

Results for Nc1ccc2nc(-c3ccccc3)sc2c1 ?
bovine MsrA act: inactive; MsrA inhibitor: 4.7; NadD block: inactive; rCAG RNA binder: inactive; MsrA conf: inactive

What do the screens show for `Cc1ccccc1-n1c(SCc2cccc(F)c2)nc2[nH]ncc2c1=O`?
bovine MsrA act: inactive; MsrA inhibitor: 7.2; NadD block: inactive; rCAG RNA binder: inactive; MsrA conf: 8.0

Results for O=C1OC(c2cccs2)=N/C1=C/c1ccc(-c2cccc(C(=O)O)c2)o1 ?
bovine MsrA act: inactive; MsrA inhibitor: inactive; NadD block: inactive; rCAG RNA binder: inactive

What do the screens show for `COc1cc(C(=O)NC(C)c2cnn(-c3ccccc3C)c2C)cc(OC)c1OC` (centres undefined)?
bovine MsrA act: inactive; MsrA inhibitor: inactive; NadD block: inactive; rCAG RNA binder: inactive

How did C=CCNC(=S)NNc1nc2c(c(=O)[nH]1)C1(CCCC1)Cc1ccccc1-2 do in these assays?
bovine MsrA act: inactive; MsrA inhibitor: inactive; NadD block: inactive; rCAG RNA binder: inactive

How did CC(C)NC(=O)c1cc(-c2ccc(Br)cc2)on1 do in these assays?
bovine MsrA act: inactive; MsrA inhibitor: inactive; NadD block: inactive; rCAG RNA binder: inactive

What do the screens show for `CC(=O)c1sc(NC(=O)C=C(C)C)nc1C`?
bovine MsrA act: inactive; MsrA inhibitor: 5.3; NadD block: inactive; rCAG RNA binder: inactive; MsrA conf: inactive

How did Cc1ccc(S(=O)(=O)/N=C2/NC(=O)/C(=C/c3ccncc3)S2)cc1 do in these assays?
MsrA inhibitor: inactive; rCAG RNA binder: inactive

What do the screens show for `O=c1sc(N2CCN(c3ccccc3F)CC2)nc2ccsc12`?
bovine MsrA act: inactive; MsrA inhibitor: inactive; NadD block: inactive; rCAG RNA binder: inactive

How did Cc1ccc(SCC(=O)NCC2COc3ccccc3O2)cc1 (centres undefined) do in these assays?
bovine MsrA act: inactive; MsrA inhibitor: inactive; NadD block: inactive; rCAG RNA binder: inactive

How did COCCNC(=S)N/N=C(\C)c1cc2ccccc2o1 do in these assays?
bovine MsrA act: inactive; MsrA inhibitor: 8.2; NadD block: inactive; rCAG RNA binder: inactive; MsrA conf: 5.2

Results for COc1ccc(/C=N/Nc2nnc(-c3ncc[nH]3)c3ccccc23)cc1 ?
bovine MsrA act: inactive; NadD block: inactive

How did N#C/C(=C\c1cccs1)C(=O)NCc1cccnc1 do in these assays?
bovine MsrA act: inactive; MsrA inhibitor: 5.5; NadD block: inactive; rCAG RNA binder: inactive; MsrA conf: inactive

How did O=C(COc1ccc(F)cc1)NN1C(=O)CSC1=S do in these assays?
bovine MsrA act: inactive; MsrA inhibitor: inactive; NadD block: inactive; rCAG RNA binder: inactive

How did COc1cc(/C=N/NC(=O)c2nc3ccccn3c2C)cc(OC)c1O do in these assays?
bovine MsrA act: inactive; MsrA inhibitor: 6.3; NadD block: inactive; rCAG RNA binder: inactive; MsrA conf: 5.1

How did OC(c1ccccc1)(c1ccccc1)C1CCN(CCCNc2ccc(Cl)cc2Cl)CC1 do in these assays?
rCAG RNA binder: inactive

What do the screens show for `COc1cc2c(cc1[N+](=O)[O-])n(C(C)C)c(=O)n2C(C)C`?
bovine MsrA act: inactive; MsrA inhibitor: 8.7; NadD block: inactive; rCAG RNA binder: inactive; MsrA conf: 6.3
